SMILES strings stand for the structures. Values without a mark were called inactive. Calls of active or inactive are those of the source. Rule as the data show it, unless noted: active = inhibition above about 36%; inactive = the rest.

The subject of assay [1] is transactivating tegument protein VP16 (Human herpesvirus 1). As to the kind of experiment: compounds suppressing VP16-driven luciferase signal – cell-based, luminescence, single concentration, counter-screen for SRC2 inhibitor project (AID 652007). The settings on record: cell-based VP16 transactivation luciferase reporter, at 8.9 µM, active compounds read high.
The target of assay [2] is Nuclear receptor coactivator 2 (Homo sapiens) (UniProt Q15596). Kind of assay: inhibition of GAL4-SRC2 driven luciferase expression – cell-based, luminescence, HEK293, triplicate, confirmation (AID 652008;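 active = mean inhibition above 46.5%, the solvent-only control mean plus 3 SD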;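 also: 0% = DMSO-treated cells and 100% = Gossypol at 36 µM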). The conditions noted are these: HEK293 GAL4-SRC2 luciferase reporter, at 8.9 µM, active compounds read high.
Nuclear receptor coactivator 2 (Homo sapiens), sequence (Q15596 whole entry, looked up, the tested form may be a part): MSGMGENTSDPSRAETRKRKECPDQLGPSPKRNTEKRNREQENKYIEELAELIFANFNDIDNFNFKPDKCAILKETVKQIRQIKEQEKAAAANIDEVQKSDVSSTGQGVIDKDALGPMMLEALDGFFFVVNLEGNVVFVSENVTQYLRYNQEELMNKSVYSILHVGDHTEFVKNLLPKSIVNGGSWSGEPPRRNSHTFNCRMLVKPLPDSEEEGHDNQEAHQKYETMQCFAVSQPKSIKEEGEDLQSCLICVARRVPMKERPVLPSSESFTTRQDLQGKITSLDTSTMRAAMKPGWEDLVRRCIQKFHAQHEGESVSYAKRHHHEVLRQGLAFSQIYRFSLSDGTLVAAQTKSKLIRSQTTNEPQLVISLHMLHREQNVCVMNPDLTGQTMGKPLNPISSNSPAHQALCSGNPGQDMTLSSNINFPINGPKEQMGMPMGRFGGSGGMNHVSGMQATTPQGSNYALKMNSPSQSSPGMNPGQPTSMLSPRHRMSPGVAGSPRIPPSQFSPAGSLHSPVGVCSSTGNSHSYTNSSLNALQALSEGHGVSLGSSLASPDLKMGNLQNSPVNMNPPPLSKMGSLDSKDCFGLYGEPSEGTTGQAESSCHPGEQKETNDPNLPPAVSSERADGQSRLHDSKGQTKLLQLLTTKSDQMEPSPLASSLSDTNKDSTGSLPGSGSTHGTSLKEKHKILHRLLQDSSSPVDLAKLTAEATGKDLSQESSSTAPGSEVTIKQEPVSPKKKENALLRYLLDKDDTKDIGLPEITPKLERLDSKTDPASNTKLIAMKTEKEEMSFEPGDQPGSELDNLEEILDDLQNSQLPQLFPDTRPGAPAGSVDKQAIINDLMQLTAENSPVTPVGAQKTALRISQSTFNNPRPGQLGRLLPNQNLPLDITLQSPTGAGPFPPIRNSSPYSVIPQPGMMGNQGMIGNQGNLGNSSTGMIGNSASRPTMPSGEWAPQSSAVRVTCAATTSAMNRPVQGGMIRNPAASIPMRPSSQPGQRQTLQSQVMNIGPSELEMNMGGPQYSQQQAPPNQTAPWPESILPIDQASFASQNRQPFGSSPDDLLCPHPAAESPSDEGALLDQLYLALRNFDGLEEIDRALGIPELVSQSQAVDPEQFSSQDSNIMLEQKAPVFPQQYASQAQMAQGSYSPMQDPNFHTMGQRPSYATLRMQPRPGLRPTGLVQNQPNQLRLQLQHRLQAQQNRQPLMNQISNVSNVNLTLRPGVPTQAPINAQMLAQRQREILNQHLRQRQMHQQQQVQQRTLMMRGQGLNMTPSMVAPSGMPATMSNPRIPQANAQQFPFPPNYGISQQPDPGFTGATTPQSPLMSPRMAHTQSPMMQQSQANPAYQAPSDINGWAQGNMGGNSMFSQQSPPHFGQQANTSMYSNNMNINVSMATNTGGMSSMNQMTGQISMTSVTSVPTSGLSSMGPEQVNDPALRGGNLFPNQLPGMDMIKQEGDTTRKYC

In the case of `O=C(NCCc1ccccc1)C(c1cccs1)N(C(=O)CCl)c1ccc(Cl)cc1` (configuration not stated), the inhibition in assay [1] is 22.9%; in assay [2], 52.8% (active).

Regarding `CN1CCN(S(=O)(=O)c2cccc(C(=O)Nc3ccc(Br)cc3Br)c2)CC1`, the inhibition is 12.2% in assay [1] and 12.1% in assay [2].

On to `CC(C)C(=O)Nc1cccc2nsnc12`, for which the inhibition in assay [1] was -7.28%; in assay [2] it was 5.54%.

For the compound `O=C(NCCc1ccccc1)c1ccc2c(c1)OCO2`, the inhibition was -13.4% in assay [1] and 16.7% in assay [2].

In the case of `COc1ccc(NC(=O)CSCC(=O)Nc2ccccc2C(=O)N2CCCCC2)cc1`, the inhibition was -8.77% in assay [1] and -20.5% in assay [2].

As for `Cc1nnc(NC(=O)c2nc(S(=O)(=O)Cc3ccccc3)ncc2Cl)s1`, the inhibition in assay [1] is 1.66%; in assay [2], 22.4%.

On to `COc1ccc(/C=C2\SC(=S)N(CCCC(=O)N3CCOCC3)C2=O)cc1`, for which the inhibition in assay [1] is 45.9% (active); in assay [2], 35.5%.

For `COc1cccc(NC(=O)N2CCc3nc(Nc4ccc(C(C)C)cc4)ncc3C2)c1`, the inhibition in assay [1] was -73.3%; in assay [2], 7.35%.

Turning to `O=C(N/N=C/c1coc2ccc(Cl)cc2c1=O)c1cc(O)cc(O)c1`, the inhibition in assay [1] is 23.4%; in assay [2], 18.5%.

`Cc1ccc(NC(=O)Cn2cccc2C2=NC(c3ccccc3)CO2)cc1C` (configuration not stated): the inhibition is -8.04% in assay [1] and -4.44% in assay [2].

Regarding `Cc1csc(NC(=O)CSc2ccc([N+](=O)[O-])cn2)n1`, the inhibition is -0.96% in assay [1] and -30.9% in assay [2].

Take `Cc1nnc(SCC2=C(C(=O)O)N3C(=O)C(NC(=O)Cn4nc(C)c(Cl)c4C)C3SC2)s1` (configuration not stated): the inhibition is -2.47% in assay [1] and -7.12% in assay [2].

In the case of `C=C1C(=O)[C@@]23[C@H](O)C[C@@H]4C(C)(C)CC[C@H](O)[C@]4(C)[C@@H]2C[C@H](O)[C@@H]1[C@H]3O`, the inhibition in assay [1] is 4.46%; in assay [2], 54% (active).

Take `CC(C)(C)c1nnc2sc(SCC(=O)c3cccs3)nn2c1=O`: the inhibition in assay [1] was 15.5%; in assay [2] it was 30%.

`COc1ccc(NS(=O)(=O)c2ccc(OC)c(N(C)S(=O)(=O)c3ccc(Cl)cc3)c2)cc1`: the inhibition in assay [1] is 17.3%; in assay [2], 31.2%.

`Cc1nc2ccccc2c2c1CC(C(C)(Cl)Br)O2` (configuration not stated): the inhibition in assay [1] was 5.15%; in assay [2] it was 29.1%.

`Cn1nnnc1Sc1ncnc2scc(-c3cccc(S(C)(=O)=O)c3)c12`: the inhibition in assay [1] was 21.7%; in assay [2] it was 2.26%.

With `C=CCOc1ccccc1CN1CCC(Cc2ccccc2)CC1`, the inhibition was 8.57% in assay [1] and -13.5% in assay [2].

Consider `O=C(NN1CCOCC1)c1ccco1`, for which the results for the inhibition in assay [1] and in assay [2] were -7.57% and -31.5%, respectively.

Consider `CC(=O)Nc1c([N+](=O)[O-])cc(C)c(Cl)c1[N+](=O)[O-]`, for which the inhibition is -10.7% in assay [1] and 3.8% in assay [2].

As for `COc1ccccc1/C=C1\SC(=S)N(CCC(=O)NCCCn2ccnc2)C1=O`, the values for the inhibition in assay [1] and in assay [2] were -0.06% and 1.79%, respectively.

As for `Clc1cccc(CN2CCN(c3ncc(Cc4ccccc4)cn3)CC2)c1Cl`, the figures for the inhibition in assay [1] and in assay [2] were -0.77% and 24.5%, respectively.

As for `C=C(C(=O)c1ccccc1)C(c1ccccc1)C(C)C(=O)c1ccccc1` (configuration not stated), the inhibition in assay [1] was 28.8%; in assay [2], 31.4%.

For the compound `COc1cc(C)c(Br)cc1S(=O)(=O)NCc1cccs1`, the figures for the inhibition in assay [1] and in assay [2] were -10.6% and -12.6%, respectively.

Regarding `O=C(c1ccc(Cl)cc1)C(CN1CCCC1)c1ccccc1` (configuration not stated), the inhibition in assay [1] is 26.1%; in assay [2] it was 53.9% (active).

Take `CCS(=O)(=O)c1ncc(Cl)c(C(=O)Nc2ccc(C)cc2)n1`: the results for the inhibition in assay [1] and in assay [2] were 1.43% and 0.68%, respectively.

For `CCc1ccc(/C=C2\SC(=S)N(CCCC(=O)Nc3cc(C)on3)C2=O)cc1`, the inhibition in assay [1] is 28.9%; in assay [2] it was 73.4% (active).

Consider `C=CCN=C1NN=C(c2cc(C)n(CCOC)c2C)CS1`, for which the inhibition in assay [1] was 69.5% (active); in assay [2], 86% (active).

As to `COc1ccccc1NC(=S)N1CCCCCC1`, the inhibition in assay [1] is -7.33%; in assay [2], -14.3%.

Turning to `CC(NC(=O)CCc1nnc(-c2ccc(-c3ccccc3)cc2)o1)c1nc2ccccc2[nH]1` (configuration not stated), the inhibition was 15.2% in assay [1] and 55.9% (active) in assay [2].

For the compound `CCC(C)C(NC(=O)OCc1ccccc1)C(=O)OCN1C(=O)c2ccccc2C1=O` (configuration not stated), the inhibition in assay [1] is -13.9%; in assay [2], -8.71%.

Regarding `O=C(N=C1SC2CS(=O)(=O)CC2N1Cc1ccccc1)C1CCCO1` (configuration not stated), the inhibition is -0.59% in assay [1] and -2.87% in assay [2].

`Cc1cc(Br)ccc1NC(=O)CN(C)C(=O)C1CCN(c2ncnc3sc(C)c(C)c23)CC1`: the inhibition in assay [1] is 12.9%; in assay [2], 23%.

`COc1ccccc1NC(=O)C(C)OC(=O)c1cc2ccccc2[nH]1` (configuration not stated): the inhibition in assay [1] is 15.9%; in assay [2] it was 17.2%.

For the compound `Cc1ccc(/C=C2\SC(=S)N(CCCC(=O)Nc3cc(C)on3)C2=O)cc1`, the results for the inhibition in assay [1] and in assay [2] were 31.6% and 68.8% (active), respectively.

`O=C(Nc1ccnn1C1CCN(C(=O)c2ccc(Cl)cc2)CC1)C1CC1`: the inhibition was -6.97% in assay [1] and -7.33% in assay [2].

Take `COc1cc(NC(=O)C2CC(c3c(F)cccc3Cl)=NO2)cc(OC)c1OC` (configuration not stated): the inhibition in assay [1] is -4.58%; in assay [2] it was 4.43%.

As for `CC(C)(C)c1ccccc1NC(=O)CN1C(=O)NC2(CCCC2)C1=O`, the inhibition in assay [1] was -13.7%; in assay [2], -9.65%.

On to `O=C(O)CCSc1nnc(-c2ccc3c(c2)OCO3)o1`, for which the inhibition in assay [1] is 45.9% (active); in assay [2], 60.7% (active).

For the compound `O=C(CCCN1C(=O)/C(=C/c2ccc3c(c2)OCO3)SC1=S)Nc1ccc(C(=O)O)cc1`, the inhibition is 53.6% (active) in assay [1] and 36.2% in assay [2].

On to `CCC1CSC(Nc2ccc(C(=O)/C=C/c3ccc(OC)c(OC)c3)cc2)=N1` (configuration not stated), for which the inhibition was 12.8% in assay [1] and 39.9% in assay [2].

Take `CC(C)(C)c1ccc(OC(=O)Nc2ccc(O)c(C(=O)O)c2)cc1`: the inhibition is 7.15% in assay [1] and 30.5% in assay [2].

`CC(OC(=O)C1=COCCO1)C(=O)Nc1ccc(Cl)cn1` (configuration not stated): the figures for the inhibition in assay [1] and in assay [2] were -6.28% and -20.4%, respectively.

Take `COC(=O)C1=C(C)N(Cc2ccccc2C(F)(F)F)C(=NCc2ccccc2)NC1c1ccc(Cl)cc1` (configuration not stated): the inhibition in assay [1] is 2.66%; in assay [2] it was 1.39%.

Consider `COCCN=C1Sc2nc3c(C)cccc3cc2CN1Cc1ccco1`, for which the inhibition was -12% in assay [1] and 4.64% in assay [2].

For `Cc1cc(C(=O)CN2C(=O)C(=O)N(Cc3ccccc3)C2=O)c(C)n1-c1ccc2c(c1)OCCO2`, the results for the inhibition in assay [1] and in assay [2] were -14.1% and -36%, respectively.

Turning to `O=C(CSCc1ccc(C(=O)O)cc1)Nc1ccccc1`, the inhibition in assay [1] is -18.8%; in assay [2], -31.5%.

Regarding `CCS(=O)(=O)Nc1ccc(C2=NN(C(=O)c3ccco3)C(c3cccs3)C2)cc1` (configuration not stated), the inhibition in assay [1] was -5.61%; in assay [2] it was -29.7%.

With `COc1ccccc1-c1cc2nc(C)c(CCC(=O)NCc3ccco3)c(C)n2n1`, the inhibition in assay [1] was -5.98%; in assay [2] it was 17.5%.

As for `O=C(CCl)Nc1ccccc1C(=O)NCc1ccccc1`, the inhibition in assay [1] is 0.94%; in assay [2], 42.9%.

Consider `COc1ccc(C(=O)NC(=C(Cl)Cl)S(=O)(=O)c2ccc(C)cc2)cc1`, for which the inhibition in assay [1] was 3.97%; in assay [2], 36.6%.

For the compound `O=C(CCl)N(Cc1cc(=O)[nH]c2ccccc12)c1ccccc1`, the inhibition was 38.6% (active) in assay [1] and 50.5% (active) in assay [2].

For `COC(=O)COc1ccc(-c2nccc(-c3ccccn3)n2)cc1`, the inhibition in assay [1] is 16.9%; in assay [2] it was 73.4% (active).

For the compound `CCn1c(Oc2ccccc2)nc2c1c(=O)n(C)c(=O)n2C`, the inhibition in assay [1] is 8.01%; in assay [2], 42.6%.

For `CN(c1ccc(F)cc1)S(=O)(=O)c1ccc(Cl)c(C(=O)Nc2ccncc2)c1`, the inhibition in assay [1] was -3.83%; in assay [2], 26.5%.

Consider `CCOc1ccc(CN2CCNC(=O)C2CC(=O)NCCc2cnccn2)cc1` (configuration not stated), for which the inhibition was 10.4% in assay [1] and -23.9% in assay [2].

For the compound `O=C(CN1CCN(S(=O)(=O)c2ccc(F)c(F)c2)CC1)Nc1ccccc1C(=O)NC1CC1`, the figures for the inhibition in assay [1] and in assay [2] were -15.4% and -35.8%, respectively.

In the case of `O=C(C1=NN[C@@H]2C(=O)N(c3cccc(C(F)(F)F)c3)C(=O)[C@H]12)c1ccc2ccccc2n1`, the inhibition in assay [1] is 2.15%; in assay [2], 6.3%.

Regarding `CC(C)=C1C2CCC1C1C(=O)N(c3nccs3)C(=O)C21` (configuration not stated), the inhibition in assay [1] is 12.1%; in assay [2] it was 6.16%.

Take `CC1CCCCC12NC(=O)N(CC(=O)Nc1ccc(OC(F)F)cc1)C2=O` (configuration not stated): the inhibition in assay [1] was -18.4%; in assay [2], -11.2%.

As to `COc1ccc(S(=O)(=O)Nc2cc(Sc3ncn[nH]3)c(O)c3ccccc23)cc1`, the inhibition was 26.7% in assay [1] and 10.1% in assay [2].

Turning to `O=c1oc2ccc(C#CC3(O)CCCCC3)cc2cc1-n1cc(-c2ccccn2)nn1`, the inhibition in assay [1] was -8.43%; in assay [2], -3.27%.

Take `Cc1ccc(C(=O)NC(=S)Nc2ccc(-c3cc4ccccc4oc3=O)cc2)c(C)c1`: the results for the inhibition in assay [1] and in assay [2] were -3.58% and 19.5%, respectively.

For the compound `CC(=O)N(Cc1ccc(F)cc1)C1=C(NCCc2ccccc2)C(=O)c2ccccc2C1=O`, the results for the inhibition in assay [1] and in assay [2] were 14.1% and 20%, respectively.

As to `O=C(Nc1ccc2oc(=O)c(C(=O)O)cc2c1)Oc1ccccc1`, the values for the inhibition in assay [1] and in assay [2] were -3.08% and 9.66%, respectively.

Regarding `O=[N+]([O-])c1ccc(-c2ccc(S(=O)(=O)NCCN3CCCC3)cc2)cc1`, the figures for the inhibition in assay [1] and in assay [2] were 12.2% and 17.4%, respectively.

With `Cc1cc(C)n(CCC(=O)N/N=C/c2c(O)ccc3ccccc23)n1`, the results for the inhibition in assay [1] and in assay [2] were 5.98% and 17.2%, respectively.

On to `Cc1nc([N+](=O)[O-])c(C(=O)OCc2ccccc2F)n1C`, for which the inhibition in assay [1] is -22.8%; in assay [2], 1.38%.

In the case of `O=[N+]([O-])c1ccc(Sc2nnnn2-c2ccccc2)nc1`, the inhibition in assay [1] is 12.5%; in assay [2], 40.7%.

With `C=C(C)C(=O)OC1(C(F)(F)F)Oc2cc(C)ccc2NC1=O` (configuration not stated), the inhibition in assay [1] was -6.48%; in assay [2], 17.5%.

On to `CCN(CC)S(=O)(=O)c1cccc(-n2c(O)c(C=Nc3ccccc3C(=O)O)c3ccccc3c2=O)c1`, for which the values for the inhibition in assay [1] and in assay [2] were -0.6% and 21.9%, respectively.

Values taken from PubChem BioAssay.
